Data published in PMC5540273 (PLoS ONE, 2017).

Assays:
Details in all cases: concentration: 1 μM, replicates: in singlicate; n = 1
MINK = test system: T1, MINK
T1 construct: gene MINK1

MKK7 = test system: MKK7
MKNK1 = test system: MKNK1
MKNK2 = test system: MKNK2
MLCK = test system: T2, MLCK
T2 construct: gene MYLK3

MLK1 = test system: T3, MLK1
T3 construct: gene MAP3K9

MLK2 = test system: MLK2
MLK3 = test system: MLK3
MRCKA = test system: MRCKA
MRCKB = test system: T4, MRCKB
T4 construct: gene CDC42BPB
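Note: KINOMEscan kinase panel screen.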

Row | Structure (SMILES) | %Inh (MINK) [%] | %Inh (MKK7) [%] | %Inh (MKNK1) [%] | %Inh (MKNK2) [%] | %Inh (MLCK) [%] | %Inh (MLK1) [%] | %Inh (MLK2) [%] | %Inh (MLK3) [%] | %Inh (MRCKA) [%] | %Inh (MRCKB) [%]
1 | COc1ccc(Nc2nccc(N3CCC(NC(=O)C(C)c4ccc(Cl)cc4)CC3)n2)cc1 (stereo not shown) [GSK1379812] | 51 | 0 | 36 | 5 | 0 | 0 | 0 | 52 | 20 | 0
2 | Cn1cncc1-c1cc2c(Nc3ccc(OCc4ccccc4)cc3)ncnc2cn1 [GW281179] | 0 | 11 | 0 | 47 | 0 | 0 | 0 | 15 | 21 | 0
3 | COC(=O)C(NC(=O)NC1CCN(c2ccnc(Nc3ccc(F)cc3)n2)C1)c1ccccc1 (stereo not shown) [GSK1379712] | 7 | 32 | 24 | 6 | 5 | 0 | 0 | 6 | 10 | 0
4 | CC(=O)c1cccc(NC(=O)NC2CCN(c3ccnc(Nc4ccc(F)cc4)n3)C2)c1 (stereo not shown) [GSK1379710] | 11 | 0 | 27 | 0 | 0 | 0 | 0 | 3 | 20 | 0
5 | CC(=O)c1c(C)c2cnc(Nc3ccc(N4CCNCC4)cn3)nc2n(C2CCCC2)c1=O | 0 | 0 | 0 | 0 | 8 | 0 | 0 | 0 | 0 | 35
6 | CC(C)c1cc(-c2ccc3c(N)n[nH]c3c2)nc(N)n1 [GSK2250882] | 21 | 0 | 36 | 82 | 16 | 0 | 0 | 18 | 12 | 0
7 | O=c1cc(N2CCOCC2)nc2n(Cc3ccccc3F)ccn12 [GSK2297428] | 8 | 0 | 0 | 0 | 0 | 0 | 0 | 38 | 4 | 0
8 | Nc1cccc(-c2ccc3c(N)n[nH]c3c2)n1 [GSK2192730] | 50 | 0 | 13 | 61 | 76 | 0 | 0 | 0 | 0 | 0
9 | Cc1ccc(NC(=O)c2ccc(Cl)cc2)cc1-c1ccc(C(=O)Nc2ccncc2)cc1 [GSK1398467] | 0 | 0 | 0 | 12 | 0 | 0 | 9 | 15 | 9 | 3
10 | O=C1NC(=O)C(c2ccc(Cl)cc2)=C1Nc1cccc(Cl)c1 [SB-317651] | 0 | 0 | 14 | 56 | 0 | 0 | 0 | 1 | 0 | 0
11 | CCn1c(-c2ccccc2)nc2cnccc21 [SB-733416] | 0 | 16 | 25 | 28 | 0 | 0 | 3 | 7 | 0 | 14
12 | Nc1nccc(-c2c(-c3ccc(F)cc3)ncn2C2CCN(Cc3ccccc3)CC2)n1 [SB-219980] | 32 | 0 | 0 | 0 | 5 | 11 | 8 | 0 | 0 | 20
13 | Cc1ccc(-c2nc(Nc3ccncc3)c3ccccc3n2)s1 [GSK189015] | 2 | 0 | 5 | 17 | 14 | 6 | 49 | 5 | 24 | 21
14 | O=C(Nc1n[nH]c2nc(-c3cccs3)c(Br)cc12)C1CCCC1 [SB-743341] | 8 | 12 | 23 | 67 | 86 | 0 | 38 | 19 | 0 | 0
15 | COc1nccc(-c2c(-c3ccc(F)cc3)ncn2CCCN2CCOCC2)n1 [SB-282852] | 0 | 23 | 54 | 42 | 0 | 0 | 0 | 0 | 12 | 0
16 | Cc1cnc(N)c(/C=C/c2cncc(C(=O)NCCc3ccc(Cl)cc3Cl)c2)c1.Cl [GSK190937] | 4 | 0 | 0 | 2 | 6 | 0 | 0 | 0 | 5 | 2
17 | NS(=O)(=O)c1cccc(N/C=C2\C(=O)Nc3ccc(S(=O)(=O)Cc4c(Cl)cccc4Cl)cc32)c1 [GSK398099] | 80 | 0 | 0 | 12 | 0 | 0 | 0 | 0 | 15 | 0

Row | Structure (SMILES) | %Inh (MINK) [%] | %Inh (MKK7) [%] | %Inh (MKNK1) [%] | %Inh (MKNK2) [%] | %Inh (MLCK) [%] | %Inh (MLK1) [%] | %Inh (MLK2) [%] | %Inh (MLK3) [%] | %Inh (MRCKA) [%] | %Inh (MRCKB) [%]
18 | O=c1cc(N2CCOCC2)nc2n(Cc3cccc(Cl)c3Cl)c3ccccc3n12 [GSK2299009] | 5 | 28 | 10 | 8 | 16 | 0 | 32 | 36 | 24 | 14
19 | Cn1cncc1C(=O)NC1CCN(c2ccnc(Nc3ccc(F)cc3)n2)C1 (stereo not shown) [GSK1379717] | 0 | 10 | 0 | 5 | 0 | 0 | 0 | 0 | 2 | 0
20 | Cc1nccc(-c2c(-c3ccc(F)cc3)ncn2CCCN2CCOCC2)n1.Cl [SB-282975] | 18 | 0 | 11 | 1 | 0 | 0 | 22 | 25 | 23 | 0
21 | COc1ccc(Nc2nccc(N3CCC(NC(=O)c4cc5ccccc5s4)C3)n2)cc1 (stereo not shown) [GSK1379738] | 0 | 26 | 22 | 11 | 0 | 0 | 0 | 0 | 12 | 0
22 | CCCCc1nn2ncccc2c1-c1ccnc(NC2CC2)n1 [GW684374] | 7 | 0 | 0 | 0 | 0 | 0 | 0 | 0 | 0 | 0
23 | COc1cccc(CNC(=O)NC2CCN(c3ccnc(Nc4ccc(F)cc4)n3)C2)c1 (stereo not shown) [GSK1379723] | 0 | 31 | 13 | 8 | 0 | 0 | 0 | 0 | 29 | 8
24 | CNc1nc(-c2ccc3c(N)n[nH]c3c2)cc(N2C[C@@H](C(=O)NC3CCCCC3)OC[C@H]2C)n1 [GSK2375584] | 11 | 0 | 10 | 0 | 0 | 0 | 23 | 20 | 4 | 0
25 | Cc1cccc2c(-c3ccncn3)c(-c3ccc(F)cc3)nn12 [GW515532] | 0 | 0 | 0 | 3 | 0 | 0 | 28 | 4 | 0 | 0
26 | FC(F)(F)c1ccccc1-c1cc(-c2c[nH]nc2-c2ccccn2)ccn1 [GW679396] | 11 | 0 | 5 | 0 | 4 | 0 | 0 | 1 | 0 | 0
27 | Cc1ccc(NC(=O)Nc2ccccc2F)cc1-c1ccc(C(=O)Nc2ccncc2)cc1 [GSK1398477] | 0 | 0 | 4 | 0 | 11 | 4 | 17 | 33 | 17 | 30
28 | CS(=O)(=O)CCNCc1nc(-c2ccc3ncnc(Nc4ccc5c(cnn5Cc5ccccc5)c4)c3c2)cs1.Cl.Cl [GW569716] | 1 | 0 | 0 | 23 | 0 | 1 | 0 | 0 | 17 | 18
29 | COc1ccc(Nc2nccc(NCCNC(=O)Nc3cc(C)ccc3C)n2)cc1 [GSK1379899] | 0 | 0 | 0 | 0 | 0 | 0 | 36 | 5 | 1 | 0
30 | O=C1NC(=O)C(c2ccc(Cl)cc2)=C1Nc1ccc(O)cc1 [SB-340867] | 11 | 0 | 0 | 0 | 0 | 0 | 0 | 4 | 8 | 0
31 | O=C(Nc1n[nH]c2cc(-c3ccsc3)ccc12)C1CC1 [SB-732932] | 67 | 8 | 0 | 54 | 65 | 3 | 0 | 0 | 13 | 0
32 | COC(=O)c1cccc(NC(=O)NC2CCN(c3ccnc(Nc4ccc(F)cc4)n3)C2)c1 (stereo not shown) [GSK1379725] | 0 | 0 | 0 | 1 | 0 | 0 | 0 | 0 | 4 | 0
33 | Fc1ccc(-c2nc[nH]c2-c2ccncc2)cc1 [SB-217360] | 58 | 9 | 0 | 0 | 0 | 0 | 30 | 1 | 37 | 27
34 | Cl.Cl.Cl.N#Cc1ccc(CCNc2nccc(-c3cccc(CN4CCNCC4)c3)n2)cc1 [GSK2137462] | 3 | 0 | 46 | 2 | 0 | 0 | 0 | 0 | 48 | 19
